Consider 8 compounds from PubChem BioAssay.

The structures appear in SMILES notation. Active and inactive are the calls of the source. Unless noted, no rule for the calls is given here.

Test [1] is described as follows: resazurin metabolic signal in HepG2 cells – cell-based, resazurin fluorescence, 24 h, PK04 Diversity Set, profiling panel (AID 1172). The note with it: HepG2 viability, higher = more signal.
Test [2] in a line: budding yeast growth changes without added modifier – OD600, strain BY4716, 24 h, basal condition, primary screen (AID 1173). The conditions noted are these: S. cerevisiae BY4716 growth, OD600, 24 h; higher = more signal, called active from +8 up or from −8 down.
A short description of test [3]: viability profiling in MM1S myeloma cells – cell-based, resazurin fluorescence, basal, 24 h, PK04 Diversity Set, profiling panel (AID 1174).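 Also: MM1S multiple myeloma cell line.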 The note with it: higher = more signal, called active from +8 up or from −8 down. (In general: Resazurin is reduced to fluorescent resorufin, in cell work by metabolically active cells.)
For test [4], the target named is Dihydroorotate dehydrogenase (quinone), mitochondrial (Plasmodium falciparum (isolate 3D7)) (UniProt Q08210). Kind of test: inhibition of P. falciparum DHODH – biochemical, C-terminal His tag, absorbance 600 nm, primary screen (AID 1175).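 Also: recombinant parasite enzyme with a five histidine tag at its C terminus.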 The conditions noted are these: PfDHODH enzyme, DCIP absorbance 600 nm; higher = more signal, called active from +8 up or from −8 down.

Test [5] can be described thus: inhibition of PAO1 biofilm formation – strain PAO1, LB-PBS medium, absorbance 600 nm, primary screen (AID 1176). The conditions noted are these: P. aeruginosa PAO1 growth/biofilm, A600, 12 h; higher = more signal.
Test [6] can be described thus: growth modulation of vineyard yeast isolate – strain RM11-1a, OD600, basal, 24 h, primary screen (AID 1177).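 Also: cultures grown under basal conditions with no added stressor.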 The conditions noted are these: S. cerevisiae RM11-1a growth, OD600, 24 h; higher = more signal, called active from +8 up or from −8 down.
A short description of test [7]: growth of efflux-deficient E. coli DRC39 – strain DRC39, OD650, 24 h, E. coli filamentation inducers, primary screen (AID 1178).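 Also: growth measured as culture turbidity by optical density at 650 nm.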 The conditions noted are these: E. coli DRC39 acrAB, higher = more signal, called active from +8 up or from −8 down.
A short description of test [8]: growth of efflux-deficient E. coli DRC39 – strain DRC39, OD650, 48 h, E. coli filamentation inducers, primary screen (AID 1179).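 Also: screen aims at cell division blockers that make cells filament.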 The note with it: E. coli DRC39 delta-acrAB growth, higher = more signal, called active from +8 up or from −8 down.
The nature of test [9]: viability profiling in RPMI8226 myeloma cells – cell-based, resazurin fluorescence, basal, 24 h, PK04 Diversity Set, profiling panel (AID 1180).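 Also: RPMI8826 multiple myeloma cell line at 5000 cells per well.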 The note with it: higher = more signal.
Test [10] concerns the target E3 ubiquitin-protein ligase XIAP (Homo sapiens) (UniProt P98170). Kind of test: small molecules binding XIAP protein – biophysical, small-molecule microarray, fluorescence 635 nm, primary screen (AID 1181).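 Also: score merges 667 nm emission and signal to noise over triplicate slides.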 The note with it: higher = more signal.
In test [11] the test system is XIP peptide (Xip251-270) binding. Nature of the test: XIP fragment 251-270 binding compounds – biochemical, small-molecule microarray, fluorescence 635/667 nm, 0.1 µg/mL protein, primary screen (AID 1182). The note with it: fluorescent protein binding, 635 nm, higher = more signal, called active from +8 up or from −8 down.
Another test relates to XIP peptide (Xip251-270). Nature of the test: compounds binding XIP fragment 251-270 – biochemical, small-molecule microarray, fluorescence 635/667 nm, 0.5 µg/mL protein, primary screen (AID 1183). The conditions noted are these: fluorescence 635 nm, higher = more signal.
Test [12] is described as follows: blood-stage malaria parasite viability loss – strain 3D7, DAPI fluorescence, 100 nL, primary screen (AID 1184).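 Also: parasites grown inside human red blood cells in medium with human serum.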 The note with it: P. falciparum 3D7 growth, 3 d, higher = more signal.
Test [13] addresses Homeobox protein Hox-A13 (Mus musculus) (UniProt Q62424). Kind of test: disruptors of Hoxa13 oligonucleotide interaction – biochemical, fluorescence polarization, labeled oligonucleotide, primary screen (AID 1185). The note with it: Hoxa13:DNA binding, 15 min, higher = more signal, called active from +8 up or from −8 down.
Test [14] is described as follows: blockers of DNA damage checkpoint Chk1 activation – imaging, HeLa, hydroxyurea, phospho-Chk1 antibody, percent positive cells, primary screen (AID 1186). The note with it: hydroxyurea-induced phospho-Chk1 immunofluorescence imaging, higher = more signal.
Test [15] in a line: blockers of DNA damage checkpoint Chk1 activation – imaging, HeLa, hydroxyurea, phospho-Chk1 nuclear intensity, primary screen (AID 1187). The note with it: hydroxyurea-induced phospho-Chk1 immunofluorescence imaging, higher = more signal.

Chain of Homeobox protein Hox-A13 (Mus musculus) (Q62424 whole entry, looked up): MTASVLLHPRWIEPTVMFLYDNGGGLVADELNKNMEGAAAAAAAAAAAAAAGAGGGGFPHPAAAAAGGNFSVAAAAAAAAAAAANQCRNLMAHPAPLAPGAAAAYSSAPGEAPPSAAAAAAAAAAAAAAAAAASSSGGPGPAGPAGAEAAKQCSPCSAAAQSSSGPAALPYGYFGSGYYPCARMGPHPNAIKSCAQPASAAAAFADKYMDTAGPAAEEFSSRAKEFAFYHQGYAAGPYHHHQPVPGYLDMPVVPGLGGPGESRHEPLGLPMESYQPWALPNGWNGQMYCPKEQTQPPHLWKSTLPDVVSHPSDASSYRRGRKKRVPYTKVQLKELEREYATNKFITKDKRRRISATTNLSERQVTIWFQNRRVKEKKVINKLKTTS
Chain of E3 ubiquitin-protein ligase XIAP (Homo sapiens) (P98170 whole entry, looked up, the tested form may be a part): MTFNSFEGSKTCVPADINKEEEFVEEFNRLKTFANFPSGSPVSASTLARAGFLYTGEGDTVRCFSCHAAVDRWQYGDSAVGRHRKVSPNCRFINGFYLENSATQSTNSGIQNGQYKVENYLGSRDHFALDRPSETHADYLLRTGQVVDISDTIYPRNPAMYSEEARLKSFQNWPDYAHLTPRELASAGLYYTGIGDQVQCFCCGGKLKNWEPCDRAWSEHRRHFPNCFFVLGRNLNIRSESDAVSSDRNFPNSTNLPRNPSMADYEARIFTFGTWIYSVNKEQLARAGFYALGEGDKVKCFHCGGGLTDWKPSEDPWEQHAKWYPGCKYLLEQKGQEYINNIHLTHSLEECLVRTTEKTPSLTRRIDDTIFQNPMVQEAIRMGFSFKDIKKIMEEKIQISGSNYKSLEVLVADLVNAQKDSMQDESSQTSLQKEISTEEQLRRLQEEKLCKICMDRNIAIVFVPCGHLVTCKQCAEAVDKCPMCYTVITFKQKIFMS
Chain of Dihydroorotate dehydrogenase (quinone), mitochondrial (Plasmodium falciparum (isolate 3D7)) (Q08210 whole entry, looked up): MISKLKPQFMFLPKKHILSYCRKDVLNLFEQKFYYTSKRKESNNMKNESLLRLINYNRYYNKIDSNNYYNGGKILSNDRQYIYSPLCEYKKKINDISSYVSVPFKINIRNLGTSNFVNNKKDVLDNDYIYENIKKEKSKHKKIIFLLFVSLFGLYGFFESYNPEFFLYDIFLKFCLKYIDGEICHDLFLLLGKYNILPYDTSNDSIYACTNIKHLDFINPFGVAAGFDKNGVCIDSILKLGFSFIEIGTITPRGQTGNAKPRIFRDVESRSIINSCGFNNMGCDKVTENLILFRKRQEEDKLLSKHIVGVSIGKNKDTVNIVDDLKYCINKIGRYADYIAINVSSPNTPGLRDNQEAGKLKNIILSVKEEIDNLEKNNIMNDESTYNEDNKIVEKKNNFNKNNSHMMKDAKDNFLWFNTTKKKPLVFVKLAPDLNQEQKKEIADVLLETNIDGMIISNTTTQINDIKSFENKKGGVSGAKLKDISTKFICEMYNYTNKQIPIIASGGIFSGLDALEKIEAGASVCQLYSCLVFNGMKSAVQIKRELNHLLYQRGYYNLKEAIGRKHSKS

On to `COc1ccc([Si](C)(C)[C@H]2[C@H](CCO)O[C@@]3(C(=O)N(Cc4cccc(N5C(=O)c6ccccc6Oc6ccccc65)c4)c4ccccc43)[C@@H]2C)cc1`, for which the z-score in test [1] was -1.86; in test [2], -0.653 (inactive); in test [3], -2.97 (inactive); in test [5], 1.01 (inactive); in [6] it was 3.62 (inactive); in test [7], 1.42 (inactive). Besides, the z-score in test [8] is 0.597 (inactive); in test [9], -4.05; in [12], -2.82; in test [13], -0.884 (inactive); in test [14] it was -0.432 (inactive); in test [15], -0.702 (inactive). For the same compound, the composite z-score in test [4] is 0.75 (inactive); in test [10], -0.115; in test [11] it was 0.505 (inactive); in the test with XIP peptide (Xip251-270), 0.571.

Turning to `COC(=O)C(CC#Cc1ccc2c(c1)[C@]1(C(=O)N2)[C@H](C(=O)NC[C@H](O)c2ccccc2)[C@H]2C(=O)O[C@H](c3ccccc3)[C@H](c3ccccc3)N2[C@@H]1c1ccccc1OCCO)C(=O)OC`, the z-score in test [1] was 0.786; in test [2], 1.42 (inactive); in [3], -7.38 (inactive); in [5] it was 1.7 (inactive); in test [6] it was 1.6 (inactive); in test [7], 0.0386 (inactive). In addition, the z-score was -0.477 (inactive) in test [8]; -6.76 in test [9]; -2.33 in test [12]; -1.39 (inactive) in test [13]; 0.0062 (inactive) in test [14]; 0.0197 (inactive) in test [15]. Besides, the composite z-score is -7.26 (inactive) in test [4], -0.0629 in test [10], 0.0226 (inactive) in test [11] and 0.654 with XIP peptide (Xip251-270).

`C=C(COC)C(=O)CC[C@@H](OC(C)=O)c1ccccc1OCCO`: the z-score in test [1] is 0.463; in test [2], -0.947 (inactive); in test [3] it was -0.851 (inactive); in test [5] it was 0.166 (inactive); in test [6], -1.56 (inactive); in test [7] it was 0.661 (inactive). Besides, the z-score in test [8] was -0.061 (inactive); in test [9], -1.09; in [12], -2.06; in test [13], -5.01 (inactive); in test [14] it was 0.374 (inactive); in test [15], 0.77 (inactive). Further, the composite z-score is -1.34 (inactive) in test [4], -0.102 in test [10], 0.0063 (inactive) in test [11] and 0.522 in the test with XIP peptide (Xip251-270).

For the compound `C=C(C)[C@@H]1CC=C(C(O)C2C=CC3C(=O)N(c4ccccc4)C(=O)C3N2Nc2ccc([N+](=O)[O-])cc2)CC1` (stereo partly drawn), the z-score in test [1] was -0.783; in test [2], 0.139 (inactive); in test [3], -0.66 (inactive); in test [5], 0.741 (inactive); in test [6], 0.526 (inactive); in test [7] it was -1.17 (inactive). For the same compound, the z-score was -1.37 (inactive) in test [8]; -0.204 in test [9]; -1.26 in test [12]; -1.49 (inactive) in [13]; 0.248 (inactive) in [14]; 0.0235 (inactive) in test [15]. The composite z-score in [4] is 1 (inactive); in [10] it was -0.0848; in test [11], 0.26 (inactive); in the test on XIP peptide (Xip251-270), -0.0122.

Consider `C=C(COC)C(=O)CC[C@@H](OC(=O)c1ccccc1-c1ccccc1C(=O)O)c1ccc(OCCO)cc1`, for which the z-score is -0.425 in test [1]; -0.528 (inactive) in test [2]; -0.105 (inactive) in test [3]; 0.449 (inactive) in test [5]; -0.426 (inactive) in [6]; -0.699 (inactive) in test [7]. Further, the z-score is -0.708 (inactive) in test [8]; -0.492 in [9]; -0.61 in [12]; -5.88 (inactive) in test [13]; -0.0419 (inactive) in [14]; 0.0533 (inactive) in [15]. The composite z-score in test [4] was -1.09 (inactive); in test [10], 0.165; in test [11] it was 0.264 (inactive); with XIP peptide (Xip251-270) it was 0.666.

As to `NC(=O)N1C(=O)C2C(C1=O)C1C=C(CCCO)C2C(c2ccc(CN3CCCC3)cc2)N1Cc1sc2ccccc2c1Cl` (stereo not drawn), the z-score is -0.968 in [1]; -2.06 (inactive) in test [2]; -1.29 (inactive) in [3]; 0.0721 (inactive) in [5]; -0.243 (inactive) in [6]; -0.291 (inactive) in test [7]. Also, the z-score in test [8] is -0.693 (inactive); in test [9], -1.04; in test [12], -0.44; in [13], -4.57 (inactive); in test [14], 0.252 (inactive); in [15], 0.175 (inactive). For the same compound, the composite z-score in [4] is 0.574 (inactive); in [10], -0.167; in [11] it was -0.211 (inactive); in the test with XIP peptide (Xip251-270), 0.245.

With `CC(C)=C1C(=O)C(c2ccccc2)=C2CN3C(=O)N(CCc4ccccc4)C(=O)[C@]3(C)[C@H]21`, the z-score is -0.823 in test [1]; -0.0416 (inactive) in test [2]; -1.56 (inactive) in [3]; -0.0424 (inactive) in test [5]; 0.119 (inactive) in test [6]; -0.575 (inactive) in test [7]. For the same compound, the z-score in test [8] is -0.456 (inactive); in test [9] it was -1.52; in test [12] it was 0.127; in test [13] it was -3.12 (inactive); in [14], -0.0061 (inactive); in test [15], 0.467 (inactive). Further, the composite z-score was -0.757 (inactive) in test [4], 0.387 in test [10], 0.254 (inactive) in [11] and 0.295 with XIP peptide (Xip251-270).

On to `CCOC(=O)C1=CC[C@@H](c2ccc(OC)cc2)N(S(=O)(=O)c2ccc(C)cc2)[C@H]1CC`, for which the z-score in [1] was 0.0292; in test [2], -1.82 (inactive); in test [3] it was -0.289 (inactive); in test [5], 0.505 (inactive); in [6] it was -0.0802 (inactive); in test [7], 0.608 (inactive). The z-score was 1.87 (inactive) in [8]; -0.793 in test [9]; -2.03 in test [12]; -0.507 (inactive) in test [13]; -0.819 (inactive) in [14]; -0.599 (inactive) in test [15]. In addition, the composite z-score is -1.04 (inactive) in [4], -0.321 in test [10], 0.441 (inactive) in test [11] and 0.463 in the test on XIP peptide (Xip251-270).
